These results are taken from publication PMC8384837, “Expanding the binding specificity for RNA recognition by a PUF domain”.

The first test concerns the target PUM1 PUF domain R5-ERL (Homo sapiens, UniProt Q14671 828-1176, C1007E;Q1011L). The test is described as follows: yeast three-hybrid, YBZ-1, SC-Leu-His + 0.5 mM 3-AT, 4 days. The settings on record: tags: N-Gal4 AD-HA kept; label: inside an RPR1-promoter hybrid RNA with tandem MS2 sites; ssRNA. In a few lines: (§1)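 Pumilio-1 PUF domain libraries, randomized at the three base-contacting residues of each repeat, were co-expressed with matching RNA elements from a centromeric plasmid in strain YBZ-1, which carries a LexA–MS2 coat fusion and a HIS3 reporter. Transformants grew for four days on SC-Leu (input) or on SC-Leu-His + 0.5 mM 3-AT (selection), and the repeat regions were PCR-amplified and Illumina-sequenced. The interaction score is the log change in variant frequency from input to selection. That logarithm is base 2, with a pseudocount of 1 where a variant was absent.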
Consider “GGCUAGAACUAGUGGAUCCCCCGGCGCCCGGCGGCUCGAGCCCGGGUAAGUGUCAAUAGUCUGCAUGCCGCCGGGCGCCAUGCCUGCAGGUCGACUCUAGAAAACAUG”, for which the binding signal was 3.87 log2 enrichment (interaction score).

Regarding “GGCUAGAACUAGUGGAUCCCCCGGCGCCCGGCGGCUCGAGCCCGGGUAAGUGUAAAUAGUCUGCAUGCCGCCGGGCGCCAUGCCUGCAGGUCGACUCUAGAAAACAUG”, the binding signal was 5.49 log2 enrichment (interaction score).

On to “GGCUAGAACUAGUGGAUCCCCCGGCGCCCGGCGGCUCGAGCCCGGGUAAGUGUGAAUAGUCUGCAUGCCGCCGGGCGCCAUGCCUGCAGGUCGACUCUAGAAAACAUG”, for which the binding signal was 1.92 log2 enrichment (interaction score).

Another test deals with PUM1 PUF domain R4-PWV (Homo sapiens, UniProt Q14671 828-1176, N971P;H972W;Q975V). The description is as above. The settings on record: tags: N-Gal4 AD-HA kept; label: inside an RPR1-promoter hybrid RNA with tandem MS2 sites; ssRNA. The method in brief:
as §1
On to “GGCUAGAACUAGUGGAUCCCCCGGCGCCCGGCGGCUCGAGCCCGGGUAAGUGUAAAUAGUCUGCAUGCCGCCGGGCGCCAUGCCUGCAGGUCGACUCUAGAAAACAUG”, for which the binding signal is 6 log2 enrichment (interaction score).

Take “GGCUAGAACUAGUGGAUCCCCCGGCGCCCGGCGGCUCGAGCCCGGGUAAGUGUAUAUAGUCUGCAUGCCGCCGGGCGCCAUGCCUGCAGGUCGACUCUAGAAAACAUG”: the binding signal is 6.68 log2 enrichment (interaction score).

Turning to “GGCUAGAACUAGUGGAUCCCCCGGCGCCCGGCGGCUCGAGCCCGGGUAAGUGUACAUAGUCUGCAUGCCGCCGGGCGCCAUGCCUGCAGGUCGACUCUAGAAAACAUG”, the binding signal was 5.39 log2 enrichment (interaction score).

For the next test, the target named is PUM1 PUF domain R4-APG (Homo sapiens, UniProt Q14671 828-1176, N971A;H972P;Q975G). Described as above. The settings on record: tags: N-Gal4 AD-HA kept; label: inside an RPR1-promoter hybrid RNA with tandem MS2 sites; ssRNA. The method in brief: as §1
“GGCUAGAACUAGUGGAUCCCCCGGCGCCCGGCGGCUCGAGCCCGGGUAAGUGUAAAUAGUCUGCAUGCCGCCGGGCGCCAUGCCUGCAGGUCGACUCUAGAAAACAUG”: the binding signal was 4.82 log2 enrichment (interaction score).

As to “GGCUAGAACUAGUGGAUCCCCCGGCGCCCGGCGGCUCGAGCCCGGGUAAGUGUAUAUAGUCUGCAUGCCGCCGGGCGCCAUGCCUGCAGGUCGACUCUAGAAAACAUG”, the binding signal is 4.91 log2 enrichment (interaction score).

Turning to “GGCUAGAACUAGUGGAUCCCCCGGCGCCCGGCGGCUCGAGCCCGGGUAAGUGUACAUAGUCUGCAUGCCGCCGGGCGCCAUGCCUGCAGGUCGACUCUAGAAAACAUG”, the binding signal was 0.78 log2 enrichment (interaction score).
